Experimental data published in PubChem BioAssay (NCATS).
Results filed as inconclusive are left out. Active and inactive are the calls of the source. Calls follow the shape of the dose curve; as a rule, active = well fitted cell-killing curve with a large enough effect; inconclusive = small, poorly fitted or top-dose-only effect, or effect the other way; inactive = flat fitted curve, though single readings scatter.

Key:
Assay in all cases: Primary qHTS to identify gynecologic anti-cancer compounds using libraries of approved drugs and bioactive compounds (AID 1345084); also: nearly all actives have a fitted effect of over 55% in size
C33A = conditions: Gynecologic cancer cell panel viability, ATPlite luminescence, 48 h; series mostly up to 57.5 µM
Outline: (§1)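 Five-point cytotoxicity, 48 h drug exposure at 37 C, 5% CO2, on cells seeded 16 h beforehand. ATP content read by ATPlite luminescence.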

CAOV3 = conditions: Gynecologic cancer cell panel viability, ATPlite luminescence, 48 h; series mostly up to 57.5 µM
Outline: as §1

CASKI = conditions: Gynecologic cancer cell panel viability, ATPlite luminescence, 48 h; series mostly up to 57.5 µM
Outline: as §1

Es-2 = conditions: Gynecologic cancer cell panel viability, ATPlite luminescence, 48 h; series mostly up to 57.5 µM
Outline: as §1

HeLa = conditions: Gynecologic cancer cell panel viability, ATPlite luminescence, 48 h; series mostly up to 57.5 µM
Outline: as §1

Hek293T = conditions: Gynecologic cancer cell panel viability, ATPlite luminescence, 48 h, control line for the selectivity index; series mostly up to 57.5 µM
Outline: as §1

JEG-3 = conditions: Gynecologic cancer cell panel viability, ATPlite luminescence, 48 h; series mostly up to 57.5 µM
Outline: as §1

OV90 = conditions: Gynecologic cancer cell panel viability, ATPlite luminescence, 48 h; series mostly up to 57.5 µM
Outline: as §1

PA-1 = conditions: Gynecologic cancer cell panel viability, ATPlite luminescence, 48 h; series mostly up to 57.5 µM
Outline: as §1

SKOV3 = conditions: Gynecologic cancer cell panel viability, ATPlite luminescence, 48 h; series mostly up to 57.5 µM
Outline: as §1

Tov-21-G = conditions: Gynecologic cancer cell panel viability, ATPlite luminescence, 48 h; series mostly up to 57.5 µM
Outline: as §1

Tov112D = conditions: Gynecologic cancer cell panel viability, ATPlite luminescence, 48 h; series mostly up to 57.5 µM
Outline: as §1
% is scaled to controls: 0 for no effect and ±100 for the full control effect.

C=C1C(OC(C)=O)C(=O)C2C(C)(C)C(O)CCC2(C)C1CC(OC(C)=O)/C(C)=C/COC(C)=O (stereo not given)
inactive: Potency (C33A) | Potency (CAOV3) | outcome (CASKI) | Potency (Es-2) | Potency (HeLa) | Potency (Hek293T) | Potency (JEG-3) | Potency (OV90) | Potency (PA-1) | Potency (SKOV3) | Potency (Tov-21-G) | Potency (Tov112D)

COC(=O)C(Cc1ccccc1)NC(=O)c1ccccc1 (stereo not given)
inactive: Potency (C33A) | Potency (CAOV3) | outcome (CASKI) | Potency (Es-2) | Potency (HeLa) | Potency (Hek293T) | Potency (JEG-3) | Potency (OV90) | Potency (PA-1) | Potency (SKOV3) | Potency (Tov-21-G) | Potency (Tov112D)

CC(=O)OC1C(O)C(C)(O)C(/C=C/C(=O)O)C2(C)CCCC(C)(C)C12 (stereo not given)
inactive: Potency (C33A) | Potency (CAOV3) | outcome (CASKI) | Potency (Es-2) | Potency (HeLa) | Potency (Hek293T) | Potency (JEG-3) | Potency (OV90) | Potency (PA-1) | Potency (SKOV3) | Potency (Tov-21-G) | Potency (Tov112D)

c1cc(-c2cc(C3CCNCC3)[nH]n2)ccn1
inactive: Potency (C33A) | Potency (CAOV3) | outcome (CASKI) | Potency (Es-2) | Potency (HeLa) | Potency (Hek293T) | Potency (JEG-3) | Potency (OV90) | Potency (PA-1) | Potency (SKOV3) | Potency (Tov-21-G) | Potency (Tov112D)

O=C(OC[C@H]1O[C@@H](Oc2ccccc2COC(=O)C2(O)C=CCCC2O)[C@H](O)[C@@H](O)[C@@H]1O)c1ccccc1 (stereo not given in full)
inactive: Potency (C33A) | Potency (CAOV3) | outcome (CASKI) | Potency (Es-2) | Potency (HeLa) | Potency (Hek293T) | Potency (JEG-3) | Potency (OV90) | Potency (PA-1) | Potency (SKOV3) | Potency (Tov-21-G) | Potency (Tov112D)

C/C=C1\[C@H](O[C@@H]2O[C@H](CO)[C@@H](O)[C@H](O)[C@H]2O)OC=C(C(=O)O)[C@H]1CC(=O)OCCc1ccc(O)cc1
inactive: Potency (C33A) | Potency (CAOV3) | outcome (CASKI) | Potency (Es-2) | Potency (HeLa) | Potency (Hek293T) | Potency (JEG-3) | Potency (OV90) | Potency (PA-1) | Potency (SKOV3) | Potency (Tov-21-G) | Potency (Tov112D)

Cc1cc(CNC(=O)c2cc(C(=O)NCc3ccc(F)c(C)c3)ncn2)ccc1F
inactive: Potency (C33A) | Potency (CAOV3) | outcome (CASKI) | Potency (Es-2) | Potency (HeLa) | Potency (Hek293T) | Potency (JEG-3) | Potency (OV90) | Potency (PA-1) | Potency (SKOV3) | Potency (Tov-21-G) | Potency (Tov112D)

CCC(=O)N1CCc2cc(OC)c(O)cc2C1
inactive: Potency (C33A) | Potency (CAOV3) | outcome (CASKI) | Potency (Es-2) | Potency (HeLa) | Potency (Hek293T) | Potency (JEG-3) | Potency (OV90) | Potency (PA-1) | Potency (SKOV3) | Potency (Tov-21-G) | Potency (Tov112D)

COC(=O)C1C(c2ccc(O)cc2)C(C(=O)O)C1c1ccc(O)cc1 (stereo not given)
inactive: Potency (C33A) | Potency (CAOV3) | outcome (CASKI) | Potency (Es-2) | Potency (HeLa) | Potency (Hek293T) | Potency (JEG-3) | Potency (OV90) | Potency (PA-1) | Potency (SKOV3) | Potency (Tov-21-G) | Potency (Tov112D)

CC1(O)CCC2C(C3C1CCC3(C)O)C2(C)C (stereo not given)
inactive: Potency (C33A) | Potency (CAOV3) | outcome (CASKI) | Potency (Es-2) | Potency (HeLa) | Potency (Hek293T) | Potency (JEG-3) | Potency (OV90) | Potency (PA-1) | Potency (SKOV3) | Potency (Tov-21-G) | Potency (Tov112D)

C=C(C(=O)OC)[C@]12O[C@@](C)(CC[C@@]3(O)/C(=C\C)C(=O)O[C@]3(C)C[C@@H]1OC(=O)C(CO)CN1CCCC1C(=O)O)CC2=O (stereo not given in full)
inactive: Potency (C33A) | Potency (CAOV3) | outcome (CASKI) | Potency (Es-2) | Potency (HeLa) | Potency (Hek293T) | Potency (JEG-3) | Potency (OV90) | Potency (PA-1) | Potency (SKOV3) | Potency (Tov-21-G) | Potency (Tov112D)

C=C1C(OC(C)=O)CCC2(C)CC3(O)OC(=O)C(C)=C3CC12 (stereo not given)
inactive: Potency (C33A) | Potency (CAOV3) | outcome (CASKI) | Potency (Es-2) | Potency (HeLa) | Potency (Hek293T) | Potency (JEG-3) | Potency (OV90) | Potency (PA-1) | Potency (SKOV3) | Potency (Tov-21-G) | Potency (Tov112D)

CC12CC(c3ccoc3)OC(=O)C1CCC1(C)C2CCC(O)C1(C)O (stereo not given)
inactive: Potency (C33A) | Potency (CAOV3) | outcome (CASKI) | Potency (Es-2) | Potency (HeLa) | Potency (Hek293T) | Potency (JEG-3) | Potency (OV90) | Potency (PA-1) | Potency (SKOV3) | Potency (Tov-21-G) | Potency (Tov112D)

OC[C@@]1(O)CO[C@H](OC[C@H]2O[C@@H](OCCc3ccccc3)[C@H](O)[C@@H](O)[C@@H]2O)[C@@H]1O
inactive: Potency (C33A) | Potency (CAOV3) | outcome (CASKI) | Potency (Es-2) | Potency (HeLa) | Potency (Hek293T) | Potency (JEG-3) | Potency (OV90) | Potency (PA-1) | Potency (SKOV3) | Potency (Tov-21-G) | Potency (Tov112D)

CC1OC(OC2C(OC3C(O[C@H]4CC[C@@]5(C)C(CC[C@]6(C)C5C(=O)CC5=C7CC(C)(C)CC(O)[C@]7(C)CC[C@]56C)C4(C)C)OC(C(=O)O)C(O)C3O)OCC(O)C2O)C(O)C(O)C1O (stereo not given in full)
inactive: activity change, negative = cytotoxicity (C33A) 2.35% [at 11.6 µM] | activity change, negative = cytotoxicity (CAOV3) 18.5% [at 11.6 µM] | activity change, negative = cytotoxicity (CASKI) 14.8% [at 11.6 µM] | activity change, negative = cytotoxicity (Es-2) -7.45% [at 11.6 µM] | activity change, negative = cytotoxicity (HeLa) 0.531% [at 11.6 µM] | activity change, negative = cytotoxicity (Hek293T) -3% [at 11.6 µM] | activity change, negative = cytotoxicity (JEG-3) -0.413% [at 11.6 µM] | activity change, negative = cytotoxicity (OV90) -4.22% [at 11.6 µM] | activity change, negative = cytotoxicity (PA-1) 14.2% [at 11.6 µM] | activity change, negative = cytotoxicity (SKOV3) 29.3% [at 11.6 µM] | activity change, negative = cytotoxicity (Tov-21-G) 4.68% [at 11.6 µM] | activity change, negative = cytotoxicity (Tov112D) 3.63% [at 11.6 µM]
